The values that follow come from PubChem BioAssay (NCI).

The panel holds about 83,000 compounds, 20% with a hit somewhere; the sample as a whole holds those more often.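 Interpretation: 100, growth as untreated; towards 0, rising growth inhibition; 0, no net growth; 0 to -100, cell death. Compounds scoring below 10 were considered active.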 A number with no mark means an inactive call. Calls of active or inactive are those of the source.

Some test systems named below: SK-MEL-2 melanoma; EKVX NSCLC; SN12C renal; UO-31 renal; TK-10 renal; ACHN renal; CAKI-1 renal; A498 renal; CCRF-CEM leukemia; MOLT-4 leukemia.
Common to all, as to experiment: NCI-60 one-dose screen, 48 h (100 = growth as untreated, 0 = no growth, -100 = all killed)
Holding throughout (conditions): 10 µM unless noted

`CCCCCCCCCCCC(=O)NC(C)(C)C(=O)N1CCCC1C(=O)NC(C)(C)C(=O)NC(C)(C)C(=O)N1CCCC1C(=O)NC(C)(C)C(=O)NC(C)(C)C(=O)N1CCCC1C(=O)NC(C)C(=O)NCCC(=O)NC(C)C(=O)NC(C)(C)C(=O)NC(C)(C)C(=O)NC(C)(C)C(=O)NCCC(=O)NC(C)(C)C(=O)NC(C)(C)C(=O)NC(C)(C)C(=O)NC(C)C(=O)NCCC(=O)O` (stereo not given): the growth in the assay with SK-MEL-2 melanoma was -96.2% (active); with EKVX NSCLC, -88.5% (active); with SN12C renal, -94% (active); in the assay with UO-31 renal, -99.7% (active); in the assay on TK-10 renal, -97.1% (active); in the assay with ACHN renal, -100% (active). Moreover, the growth with CAKI-1 renal is -94.2% (active); with A498 renal it was -98.5% (active); with CCRF-CEM leukemia, -55.6% (active); in the assay with MOLT-4 leukemia, -67.9% (active).
`NS(=O)(=O)c1ccc(Nc2nc(N/N=C/C=C/c3ccccc3)nc(Nc3ccccc3)n2)cc1`: the growth with SK-MEL-2 melanoma was 45%; with EKVX NSCLC, 71.3%; in the assay on SN12C renal it was 48.1%; in the assay on UO-31 renal it was 39.6%; in the assay on TK-10 renal it was 86.8%; in the assay with ACHN renal, 38.5%. In addition, the growth in the assay on CAKI-1 renal was 46.1%; in the assay on A498 renal, 40.2%; with CCRF-CEM leukemia, 24.8%; with MOLT-4 leukemia, 12.3%.
Take `CC[C@]12CC(C(=O)OC)=C3Nc4ccccc4[C@@]34CCN(C14)[C@@H]1c3cc4c(cc3O[C@@H]1[C@H]2O)NC1=C(C(=O)OC)C[C@@]2(CC)C3N(CC[C@@]143)C[C@H]1O[C@H]12` (stereo not given in full): the growth in the assay on SK-MEL-2 melanoma was 40.8%; in the assay with EKVX NSCLC it was 26.1%; in the assay on SN12C renal, 31.1%; in the assay on UO-31 renal, 7.33% (active); with TK-10 renal, 6.66% (active); in the assay with ACHN renal, 11.1%. The growth was 8.4% (active) with CAKI-1 renal, -46.1% (active) in the assay on A498 renal, 12.6% in the assay on CCRF-CEM leukemia and 14% in the assay with MOLT-4 leukemia.
Consider `COc1ccc(-c2nc(C#N)c(N3CCC(S(=O)(=O)N4CCOCC4)CC3)o2)cc1`, for which the growth is 102% in the assay on SK-MEL-2 melanoma; 105% with EKVX NSCLC; 99.5% in the assay on SN12C renal; 89.1% in the assay with UO-31 renal; 131% in the assay on TK-10 renal; 97.8% with ACHN renal. For the same compound, the growth with CAKI-1 renal was 92.9%; in the assay on A498 renal it was 100%; in the assay on CCRF-CEM leukemia it was 101%; in the assay on MOLT-4 leukemia, 98.3%.
As for `C/C(=N/N)c1nnn(-c2ccc(Br)cc2)c1C`, the growth is 112% in the assay on SK-MEL-2 melanoma; 99.5% in the assay with EKVX NSCLC; 91% in the assay with SN12C renal; 79.7% in the assay on UO-31 renal; 98.1% in the assay on TK-10 renal; 101% in the assay on ACHN renal. The growth in the assay with CAKI-1 renal is 91.6%; in the assay with A498 renal it was 93.3%; in the assay on CCRF-CEM leukemia, 109%; in the assay with MOLT-4 leukemia it was 93.6%.
For the compound `C=C(C)[C@@H]1CC[C@]2(C(=O)O)CC[C@]3(C)[C@H](CC[C@@H]4[C@@]5(C)C/C(=C/c6ccccn6)C(=O)C(C)(C)[C@@H]5CC[C@]43C)[C@@H]12`, the growth with SK-MEL-2 melanoma was 68.5%; in the assay on EKVX NSCLC, 33.3%; in the assay with SN12C renal it was 41.1%; with UO-31 renal, 35.8%; in the assay on TK-10 renal, 60.8%; in the assay on ACHN renal, 35.9%. In addition, the growth in the assay on CAKI-1 renal was 26.8%; in the assay on A498 renal it was 61.7%; with CCRF-CEM leukemia it was 21.8%; with MOLT-4 leukemia, 29.4%.
As to `COc1ccc(-c2cc(-c3ccc(N4CCOCC4)cc3)n3c(n2)nc2ccccc23)cc1OC`, the growth in the assay on SK-MEL-2 melanoma is 97.8%; in the assay on EKVX NSCLC, 88.3%; with SN12C renal, 78.6%; with UO-31 renal it was 39.2%; with TK-10 renal it was 98.8%; in the assay with ACHN renal, 93.6%. The growth in the assay on CAKI-1 renal is 50.6%; in the assay with A498 renal, 63%; in the assay with CCRF-CEM leukemia it was 63.7%; in the assay with MOLT-4 leukemia, 51.4%.
Take `CCCCc1nc2c(N)nc3ccccc3c2n1Cc1cccc(CN)c1`: the growth in the assay on SK-MEL-2 melanoma was 79.4%; with EKVX NSCLC, 77%; in the assay with SN12C renal, 68.9%; in the assay on UO-31 renal, 70.5%; in the assay on TK-10 renal it was 89.9%; in the assay on ACHN renal, 65%. The growth in the assay on CAKI-1 renal was 14.2%; with A498 renal, 16.3%; in the assay on CCRF-CEM leukemia, 23.9%; in the assay with MOLT-4 leukemia, 33.9%.
Take `COc1cc2oc(-c3cccc(NC(=O)c4cccc([N+](=O)[O-])c4)c3)cc(=O)c2c(OC)c1OC`: the growth with SK-MEL-2 melanoma is 91.5%; with EKVX NSCLC, 63.9%; in the assay with SN12C renal, 40.2%; in the assay with UO-31 renal, 37.8%; in the assay with TK-10 renal it was 92.7%; in the assay on ACHN renal, 30.3%. For the same compound, the growth in the assay with CAKI-1 renal was 49.7%; with A498 renal, 72.9%; with CCRF-CEM leukemia it was 59.7%; in the assay on MOLT-4 leukemia, 54%.
Regarding `Cc1cc2nc3c4cc(C#N)ccc4n(CCN(C)C)c3nc2cc1C`, the growth was -86.7% (active) in the assay with SK-MEL-2 melanoma; -7.83% (active) with EKVX NSCLC; 2.81% (active) with SN12C renal; -27.9% (active) with UO-31 renal; -2.16% (active) with TK-10 renal; -13.7% (active) in the assay with ACHN renal. In addition, the growth was -27.3% (active) in the assay on CAKI-1 renal, -44% (active) with A498 renal, 3.32% (active) in the assay with CCRF-CEM leukemia and 3.23% (active) in the assay with MOLT-4 leukemia.
Turning to `CCCCCCOC(=O)c1cc(-c2ccc(F)cc2)nc2ccccc12`, the growth was 101% in the assay with SK-MEL-2 melanoma; 96.8% with EKVX NSCLC; 95% in the assay with SN12C renal; 86.6% with UO-31 renal; 118% with TK-10 renal; 100% with ACHN renal. For the same compound, the growth in the assay with CAKI-1 renal is 90.3%; in the assay with A498 renal it was 76.4%; with CCRF-CEM leukemia, 95.8%; with MOLT-4 leukemia, 97.2%.
